For one sequence, binding signal results are on record in PMC7862700, “An all-to-all approach to the identification of sequence-specific readers for epigenetic DNA modifications on cytosine”.

Assay in all cases: DAPPL (digital affinity profiling via proximity ligation, sequencing); 10 mM Tris-HCl pH 7.5, 50 mM NaCl, 1 mM DTT, 4% glycerol, room temperature, 30 min; GST-TFs on glutathione beads, 16-mer random dsDNA library, 0.1% formaldehyde crosslink after washing; high values mean tight binding
For one assay, the target named is T1, FLI1 (Homo sapiens, UniProt Q01543 1-452).
T1 sequence: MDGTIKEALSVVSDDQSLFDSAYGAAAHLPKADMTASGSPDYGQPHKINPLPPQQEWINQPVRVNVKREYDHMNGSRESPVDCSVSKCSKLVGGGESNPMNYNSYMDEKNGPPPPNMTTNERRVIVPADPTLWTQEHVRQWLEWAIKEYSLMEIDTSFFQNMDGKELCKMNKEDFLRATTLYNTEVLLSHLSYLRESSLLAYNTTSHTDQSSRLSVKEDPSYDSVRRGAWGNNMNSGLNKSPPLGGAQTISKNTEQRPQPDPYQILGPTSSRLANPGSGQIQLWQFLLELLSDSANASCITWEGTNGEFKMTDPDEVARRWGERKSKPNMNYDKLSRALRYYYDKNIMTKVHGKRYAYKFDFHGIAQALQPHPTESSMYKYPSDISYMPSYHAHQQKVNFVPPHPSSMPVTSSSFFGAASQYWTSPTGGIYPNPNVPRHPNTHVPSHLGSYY
To be noted: protein: recombinant; tags: N-terminal GST; dsDNA, one strand shown. Summed up:
(§1)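 Each value of binding signal is a hexamer's read frequency for a factor divided by the same hexamer's frequency in the tag-only sample. Barcoded, bead-captured GST fusions of human transcription factors made in yeast were pooled with that sample and incubated with 200 nmole of a random double-stranded 16-mer DNA library in Tris/NaCl/DTT/glycerol buffer at room temperature for 30 min. Washing, 0.1% formaldehyde crosslinking, proximity ligation, PCR and Illumina NextSeq500 sequencing followed.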

The next assay addresses T2, ELK1 (Homo sapiens, UniProt P19419 1-428).
T2 sequence: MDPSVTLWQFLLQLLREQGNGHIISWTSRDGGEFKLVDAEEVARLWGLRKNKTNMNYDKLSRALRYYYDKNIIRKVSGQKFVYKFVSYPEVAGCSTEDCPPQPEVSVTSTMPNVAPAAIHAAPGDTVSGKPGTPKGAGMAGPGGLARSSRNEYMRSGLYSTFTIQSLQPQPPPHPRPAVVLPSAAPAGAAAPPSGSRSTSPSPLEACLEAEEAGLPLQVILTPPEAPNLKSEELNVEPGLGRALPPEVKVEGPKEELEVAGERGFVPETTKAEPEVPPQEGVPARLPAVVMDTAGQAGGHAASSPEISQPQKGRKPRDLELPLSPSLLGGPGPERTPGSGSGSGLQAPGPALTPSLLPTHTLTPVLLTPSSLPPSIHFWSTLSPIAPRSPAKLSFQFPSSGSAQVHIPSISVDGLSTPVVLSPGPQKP
To be noted: protein: recombinant; tags: N-terminal GST; dsDNA, one strand shown. Summed up: as §1

For another assay, the target named is T3, GABPA (Homo sapiens, UniProt Q06546 1-454).
T3 sequence: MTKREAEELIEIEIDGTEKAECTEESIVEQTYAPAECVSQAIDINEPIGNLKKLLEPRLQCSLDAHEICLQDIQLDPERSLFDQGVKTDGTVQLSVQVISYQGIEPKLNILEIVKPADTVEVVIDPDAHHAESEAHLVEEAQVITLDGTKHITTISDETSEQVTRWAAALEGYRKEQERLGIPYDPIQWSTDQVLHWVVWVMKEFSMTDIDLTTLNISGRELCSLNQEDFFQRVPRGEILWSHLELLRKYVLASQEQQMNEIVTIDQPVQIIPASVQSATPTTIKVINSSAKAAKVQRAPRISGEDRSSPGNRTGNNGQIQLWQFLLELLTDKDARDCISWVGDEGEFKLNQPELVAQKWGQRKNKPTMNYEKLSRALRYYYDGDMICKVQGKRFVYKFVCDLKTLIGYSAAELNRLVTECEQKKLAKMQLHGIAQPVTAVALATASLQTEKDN
To be noted: protein: recombinant; tags: N-terminal GST; dsDNA, one strand shown. Summed up:
as §1

Another assay has as its target T4, ERG (Homo sapiens, UniProt P11308 1-479).
T4 sequence: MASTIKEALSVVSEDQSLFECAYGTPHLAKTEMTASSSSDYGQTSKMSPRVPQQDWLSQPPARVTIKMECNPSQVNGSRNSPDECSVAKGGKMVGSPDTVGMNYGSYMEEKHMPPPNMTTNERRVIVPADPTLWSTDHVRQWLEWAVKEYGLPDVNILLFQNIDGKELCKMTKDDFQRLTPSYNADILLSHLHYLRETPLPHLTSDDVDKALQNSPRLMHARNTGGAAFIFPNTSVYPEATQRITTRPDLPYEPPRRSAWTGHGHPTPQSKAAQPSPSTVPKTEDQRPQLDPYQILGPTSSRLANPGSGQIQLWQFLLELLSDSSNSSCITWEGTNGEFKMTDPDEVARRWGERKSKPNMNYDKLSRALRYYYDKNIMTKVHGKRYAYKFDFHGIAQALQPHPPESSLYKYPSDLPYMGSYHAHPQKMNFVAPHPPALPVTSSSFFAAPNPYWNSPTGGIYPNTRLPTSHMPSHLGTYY
To be noted: protein: recombinant; tags: N-terminal GST; dsDNA, one strand shown. Summed up:
as §1

Another assay concerns the target ELF1 (Homo sapiens, UniProt P32519 1-619). The conditions noted are these: protein: recombinant; tags: N-terminal GST; dsDNA, one strand shown. Summed up:
as §1

The target in the next assay is T5, EHF (Homo sapiens, UniProt Q9NZC4 1-300).
T5 sequence: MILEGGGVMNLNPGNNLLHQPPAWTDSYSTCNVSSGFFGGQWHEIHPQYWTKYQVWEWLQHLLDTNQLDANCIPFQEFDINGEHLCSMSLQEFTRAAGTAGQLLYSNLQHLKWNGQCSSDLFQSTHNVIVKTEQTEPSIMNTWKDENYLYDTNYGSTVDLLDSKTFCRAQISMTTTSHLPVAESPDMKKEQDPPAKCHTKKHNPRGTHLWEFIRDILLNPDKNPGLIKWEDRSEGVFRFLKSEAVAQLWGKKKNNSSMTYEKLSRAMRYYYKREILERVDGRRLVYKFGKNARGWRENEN
The conditions noted are these: protein: recombinant; tags: N-terminal GST; dsDNA, one strand shown. Summed up: as §1

The next assay has as its target SPI1 (Homo sapiens, UniProt P17947 1-270). The conditions noted are these: protein: recombinant; tags: N-terminal GST; dsDNA, one strand shown. Summed up: as §1
The target in another assay is SPIB (Homo sapiens, UniProt Q01892 1-262). The conditions noted are these: protein: recombinant; tags: N-terminal GST; dsDNA, one strand shown. Summed up: as §1
The target in another assay is T6, ELK3 (Homo sapiens, UniProt P41970 1-407).
T6 sequence: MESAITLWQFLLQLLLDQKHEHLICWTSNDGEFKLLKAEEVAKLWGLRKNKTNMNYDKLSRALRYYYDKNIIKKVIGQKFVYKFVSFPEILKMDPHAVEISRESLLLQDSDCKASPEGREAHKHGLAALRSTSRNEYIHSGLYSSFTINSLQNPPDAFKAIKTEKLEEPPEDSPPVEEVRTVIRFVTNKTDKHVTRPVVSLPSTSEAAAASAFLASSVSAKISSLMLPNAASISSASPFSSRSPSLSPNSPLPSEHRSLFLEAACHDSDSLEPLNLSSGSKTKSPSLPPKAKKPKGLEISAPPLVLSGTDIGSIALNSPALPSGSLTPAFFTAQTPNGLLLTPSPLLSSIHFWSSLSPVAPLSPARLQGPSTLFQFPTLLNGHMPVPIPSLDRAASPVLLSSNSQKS
The conditions noted are these: protein: recombinant; tags: N-terminal GST; dsDNA, one strand shown. Summed up:
as §1

Another assay deals with T7, FEV (Homo sapiens, UniProt Q99581 1-238).
T7 sequence: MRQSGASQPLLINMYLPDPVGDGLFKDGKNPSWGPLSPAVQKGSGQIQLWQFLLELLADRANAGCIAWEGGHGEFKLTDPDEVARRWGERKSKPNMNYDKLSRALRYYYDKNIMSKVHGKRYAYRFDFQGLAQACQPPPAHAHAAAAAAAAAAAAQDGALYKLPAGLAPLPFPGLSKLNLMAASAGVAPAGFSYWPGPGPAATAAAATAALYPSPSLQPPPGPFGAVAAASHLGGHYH
To be noted: protein: recombinant; tags: N-terminal GST; dsDNA, one strand shown. Summed up: as §1

A further assay has as its target ETV5 (Homo sapiens, UniProt P41161 1-510). The conditions noted are these: protein: recombinant; tags: N-terminal GST; dsDNA, one strand shown. Summed up: as §1
The next assay concerns the target HSF1 (Homo sapiens, UniProt Q00613 1-529). To be noted: protein: recombinant; tags: N-terminal GST; chain copies: 3; dsDNA, one strand shown. Summed up: as §1
Another assay deals with T8, SPIC (Homo sapiens, UniProt Q8N5J4 1-248).
T8 sequence: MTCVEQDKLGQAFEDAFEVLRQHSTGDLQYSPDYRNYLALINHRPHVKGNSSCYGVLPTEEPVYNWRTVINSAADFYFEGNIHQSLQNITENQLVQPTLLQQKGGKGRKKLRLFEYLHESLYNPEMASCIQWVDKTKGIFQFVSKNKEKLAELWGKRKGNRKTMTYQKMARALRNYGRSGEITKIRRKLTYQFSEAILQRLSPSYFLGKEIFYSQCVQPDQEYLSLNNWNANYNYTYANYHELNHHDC
To be noted: protein: recombinant; tags: N-terminal GST; dsDNA, one strand shown. Summed up: as §1

Another assay concerns the target ELF4 (Homo sapiens, UniProt Q99607 1-663). To be noted: protein: recombinant; tags: N-terminal GST; dsDNA, one strand shown. Summed up:
as §1

Another assay concerns the target T9, ELK4 (Homo sapiens, UniProt P28324-2 1-405).
T9 sequence: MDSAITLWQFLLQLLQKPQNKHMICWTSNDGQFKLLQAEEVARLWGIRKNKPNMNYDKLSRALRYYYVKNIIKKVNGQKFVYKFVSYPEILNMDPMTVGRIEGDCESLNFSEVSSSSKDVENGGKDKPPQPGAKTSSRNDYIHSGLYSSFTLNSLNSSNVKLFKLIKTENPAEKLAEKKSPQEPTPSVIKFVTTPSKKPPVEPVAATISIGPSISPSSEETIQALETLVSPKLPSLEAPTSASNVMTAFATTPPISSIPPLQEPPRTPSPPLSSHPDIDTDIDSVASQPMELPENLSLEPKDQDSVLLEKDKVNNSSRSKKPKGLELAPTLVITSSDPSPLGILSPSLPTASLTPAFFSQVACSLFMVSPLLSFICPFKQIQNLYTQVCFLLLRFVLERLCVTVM
To be noted: protein: recombinant; tags: N-terminal GST; dsDNA, one strand shown. Summed up:
as §1

The target in another assay is T10, ETV2 (Homo sapiens, UniProt O00321 1-342).
T10 sequence: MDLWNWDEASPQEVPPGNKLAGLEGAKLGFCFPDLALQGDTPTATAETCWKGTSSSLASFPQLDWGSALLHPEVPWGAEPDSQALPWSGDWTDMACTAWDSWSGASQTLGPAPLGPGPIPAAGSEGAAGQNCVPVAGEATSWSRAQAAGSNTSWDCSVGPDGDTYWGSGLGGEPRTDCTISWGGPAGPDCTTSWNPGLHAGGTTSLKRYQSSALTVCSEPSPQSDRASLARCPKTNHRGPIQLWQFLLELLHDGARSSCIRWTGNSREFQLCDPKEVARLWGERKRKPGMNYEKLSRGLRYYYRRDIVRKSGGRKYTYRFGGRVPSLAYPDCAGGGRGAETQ
To be noted: protein: recombinant; tags: N-terminal GST; dsDNA, one strand shown. Summed up: as §1

A further assay addresses T11, ELF3 (Homo sapiens, UniProt P78545 1-371).
T11 sequence: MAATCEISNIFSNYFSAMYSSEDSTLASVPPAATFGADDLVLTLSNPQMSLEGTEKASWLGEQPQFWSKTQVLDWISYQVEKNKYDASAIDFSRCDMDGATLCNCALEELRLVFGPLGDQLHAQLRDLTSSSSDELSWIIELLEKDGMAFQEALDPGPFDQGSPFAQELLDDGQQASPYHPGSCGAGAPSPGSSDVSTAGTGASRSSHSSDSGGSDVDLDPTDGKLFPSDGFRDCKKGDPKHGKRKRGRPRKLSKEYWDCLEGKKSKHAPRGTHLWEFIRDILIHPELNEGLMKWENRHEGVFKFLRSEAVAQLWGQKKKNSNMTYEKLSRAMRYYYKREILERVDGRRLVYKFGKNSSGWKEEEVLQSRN
To be noted: protein: recombinant; tags: N-terminal GST; dsDNA, one strand shown. Summed up:
as §1

The next assay has as its target CRX (Homo sapiens, UniProt O43186 1-299). The conditions noted are these: protein: recombinant; tags: N-terminal GST; dsDNA, one strand shown. Summed up: as §1
Another assay deals with ETV1 (Homo sapiens, UniProt P50549 1-477). To be noted: protein: recombinant; tags: N-terminal GST; dsDNA, one strand shown. Summed up:
as §1

Sequence of ELF4 (Q99607 whole entry): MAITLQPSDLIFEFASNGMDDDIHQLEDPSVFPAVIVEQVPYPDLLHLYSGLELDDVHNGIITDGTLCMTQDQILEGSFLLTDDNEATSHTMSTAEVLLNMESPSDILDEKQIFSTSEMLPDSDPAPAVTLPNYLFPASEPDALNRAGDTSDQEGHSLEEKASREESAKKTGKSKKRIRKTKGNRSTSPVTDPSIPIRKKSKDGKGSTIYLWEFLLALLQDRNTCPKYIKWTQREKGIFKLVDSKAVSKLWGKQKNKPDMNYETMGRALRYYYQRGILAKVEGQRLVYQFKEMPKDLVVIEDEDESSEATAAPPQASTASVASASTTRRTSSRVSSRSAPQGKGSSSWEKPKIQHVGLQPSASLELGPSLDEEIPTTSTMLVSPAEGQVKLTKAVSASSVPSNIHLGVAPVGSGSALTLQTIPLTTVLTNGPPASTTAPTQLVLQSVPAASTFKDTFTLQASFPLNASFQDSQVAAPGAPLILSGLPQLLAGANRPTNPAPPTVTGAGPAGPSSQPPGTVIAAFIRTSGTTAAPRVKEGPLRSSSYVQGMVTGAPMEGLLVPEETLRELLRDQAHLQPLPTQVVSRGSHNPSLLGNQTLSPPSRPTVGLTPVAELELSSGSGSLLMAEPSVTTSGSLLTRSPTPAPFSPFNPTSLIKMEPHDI
Sequence of SPIB (Q01892 whole entry): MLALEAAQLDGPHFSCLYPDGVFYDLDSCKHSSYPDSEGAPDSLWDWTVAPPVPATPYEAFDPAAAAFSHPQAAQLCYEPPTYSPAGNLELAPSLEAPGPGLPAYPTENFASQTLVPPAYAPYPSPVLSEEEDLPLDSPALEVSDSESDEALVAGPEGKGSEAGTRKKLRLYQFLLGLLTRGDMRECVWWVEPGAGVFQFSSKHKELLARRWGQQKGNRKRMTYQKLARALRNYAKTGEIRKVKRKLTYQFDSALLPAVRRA
Sequence of HSF1 (Q00613 whole entry): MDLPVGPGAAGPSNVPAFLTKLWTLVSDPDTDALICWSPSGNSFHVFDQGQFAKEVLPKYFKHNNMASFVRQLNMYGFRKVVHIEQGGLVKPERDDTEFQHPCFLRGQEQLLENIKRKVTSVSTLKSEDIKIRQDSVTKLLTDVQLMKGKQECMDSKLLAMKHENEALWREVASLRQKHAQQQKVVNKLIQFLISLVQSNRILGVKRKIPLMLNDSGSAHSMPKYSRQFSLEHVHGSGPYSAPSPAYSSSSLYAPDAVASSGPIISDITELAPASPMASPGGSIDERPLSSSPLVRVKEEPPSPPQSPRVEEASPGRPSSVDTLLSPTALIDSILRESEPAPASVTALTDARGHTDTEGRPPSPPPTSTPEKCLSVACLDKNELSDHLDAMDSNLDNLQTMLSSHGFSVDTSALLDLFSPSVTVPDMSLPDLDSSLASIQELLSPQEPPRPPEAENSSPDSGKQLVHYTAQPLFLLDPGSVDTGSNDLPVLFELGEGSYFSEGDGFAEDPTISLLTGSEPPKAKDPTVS
Sequence of ELF1 (P32519 whole entry): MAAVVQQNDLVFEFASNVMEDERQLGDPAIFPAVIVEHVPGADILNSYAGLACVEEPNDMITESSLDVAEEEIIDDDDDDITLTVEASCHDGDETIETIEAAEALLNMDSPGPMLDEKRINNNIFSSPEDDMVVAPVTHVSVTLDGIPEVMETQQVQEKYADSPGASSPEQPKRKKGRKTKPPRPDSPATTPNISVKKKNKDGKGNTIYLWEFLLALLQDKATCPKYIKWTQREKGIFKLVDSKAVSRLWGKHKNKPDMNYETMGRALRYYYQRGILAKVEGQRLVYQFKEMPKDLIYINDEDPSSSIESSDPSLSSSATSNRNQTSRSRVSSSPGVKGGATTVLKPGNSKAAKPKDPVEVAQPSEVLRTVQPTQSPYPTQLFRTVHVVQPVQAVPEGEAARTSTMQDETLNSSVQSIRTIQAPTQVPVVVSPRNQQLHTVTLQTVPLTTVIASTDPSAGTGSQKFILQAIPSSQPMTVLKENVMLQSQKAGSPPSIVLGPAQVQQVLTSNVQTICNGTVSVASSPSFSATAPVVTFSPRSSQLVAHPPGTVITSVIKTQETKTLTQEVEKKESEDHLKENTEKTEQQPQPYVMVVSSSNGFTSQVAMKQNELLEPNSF
Sequence of ETV1 (P50549 whole entry): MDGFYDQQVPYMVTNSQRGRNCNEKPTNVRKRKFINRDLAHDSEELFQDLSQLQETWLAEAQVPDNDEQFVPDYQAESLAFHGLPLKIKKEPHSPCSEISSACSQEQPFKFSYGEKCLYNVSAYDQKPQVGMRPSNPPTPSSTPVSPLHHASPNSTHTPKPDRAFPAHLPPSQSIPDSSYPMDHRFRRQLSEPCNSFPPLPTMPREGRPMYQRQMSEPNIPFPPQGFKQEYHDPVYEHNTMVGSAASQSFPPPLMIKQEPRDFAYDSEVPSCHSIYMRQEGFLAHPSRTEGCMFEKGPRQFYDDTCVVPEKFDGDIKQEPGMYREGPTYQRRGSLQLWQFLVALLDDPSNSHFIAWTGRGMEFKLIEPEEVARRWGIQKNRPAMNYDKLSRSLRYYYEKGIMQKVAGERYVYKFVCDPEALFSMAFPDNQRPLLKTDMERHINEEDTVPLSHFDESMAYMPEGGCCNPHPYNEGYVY
Sequence of CRX (O43186 whole entry): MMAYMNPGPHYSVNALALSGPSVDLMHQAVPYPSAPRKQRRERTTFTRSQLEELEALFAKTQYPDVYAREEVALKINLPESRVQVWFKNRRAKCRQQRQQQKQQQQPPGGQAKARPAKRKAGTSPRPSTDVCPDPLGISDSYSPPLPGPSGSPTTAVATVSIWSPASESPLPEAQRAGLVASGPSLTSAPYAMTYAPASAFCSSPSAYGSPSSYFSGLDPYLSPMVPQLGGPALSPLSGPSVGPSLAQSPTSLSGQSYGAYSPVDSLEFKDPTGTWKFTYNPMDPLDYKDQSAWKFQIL
Sequence of ETV5 (P41161 whole entry): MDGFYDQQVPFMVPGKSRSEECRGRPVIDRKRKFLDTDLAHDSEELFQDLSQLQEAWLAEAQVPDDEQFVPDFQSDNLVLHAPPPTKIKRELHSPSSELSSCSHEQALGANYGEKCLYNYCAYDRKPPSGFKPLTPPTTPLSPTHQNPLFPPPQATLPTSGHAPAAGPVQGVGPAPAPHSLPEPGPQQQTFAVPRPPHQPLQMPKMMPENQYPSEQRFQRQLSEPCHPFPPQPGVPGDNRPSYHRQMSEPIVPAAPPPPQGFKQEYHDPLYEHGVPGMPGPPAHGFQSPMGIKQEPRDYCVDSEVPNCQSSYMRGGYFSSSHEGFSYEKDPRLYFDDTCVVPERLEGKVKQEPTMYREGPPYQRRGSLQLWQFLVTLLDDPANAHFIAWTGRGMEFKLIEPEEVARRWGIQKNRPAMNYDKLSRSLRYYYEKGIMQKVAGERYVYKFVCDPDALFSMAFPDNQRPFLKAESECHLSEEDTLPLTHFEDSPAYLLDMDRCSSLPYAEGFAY

AATTGG: the binding signal with FLI1 is 1.38 fold enrichment (6-mer frequency, TF over GST control); in the assay with ELK1, 1.36 fold enrichment (6-mer frequency, TF over GST control); with GABPA, 1.31 fold enrichment (6-mer frequency, TF over GST control); with ERG, 1.34 fold enrichment (6-mer frequency, TF over GST control); in the assay with ELF1, 1.33 fold enrichment (6-mer frequency, TF over GST control); in the assay with EHF, 1.42 fold enrichment (6-mer frequency, TF over GST control). The binding signal is 1.4 fold enrichment (6-mer frequency, TF over GST control) with SPI1; 1.42 fold enrichment (6-mer frequency, TF over GST control) in the assay with SPIB; 1.48 fold enrichment (6-mer frequency, TF over GST control) with ELK3; 1.43 fold enrichment (6-mer frequency, TF over GST control) in the assay with FEV; 1.4 fold enrichment (6-mer frequency, TF over GST control) with ETV5; 1.2 fold enrichment (6-mer frequency, TF over GST control) with HSF1. Further, the binding signal in the assay with SPIC is 1.26 fold enrichment (6-mer frequency, TF over GST control); with ELF4, 1.38 fold enrichment (6-mer frequency, TF over GST control); with ELK4 it was 1.16 fold enrichment (6-mer frequency, TF over GST control); in the assay with ETV2, 1.2 fold enrichment (6-mer frequency, TF over GST control); with ELF3 it was 1.35 fold enrichment (6-mer frequency, TF over GST control); with CRX, 1.23 fold enrichment (6-mer frequency, TF over GST control). The binding signal with ETV1 is 1.39 fold enrichment (6-mer frequency, TF over GST control).
